Shown are actives, neighbours in structure and some others; about 6.3% of the full set was active somewhere.
Autofluor 339 = intrinsic fluorescence of library compounds, ex339/em460 – biochemical, MLSMR library, data from DPM-DC assay, artefact control, profiling panel; compound autofluorescence, ex339/em460 nm, NADH buffer; active compounds read high; 1 = no-compound wells, NADH background; fluorescence fold increase at 10 µM; 5.5% of 65,000 active;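 active = at 10 µM, mean starting fluorescence two-fold or more over control wells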;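 also: signal is the first read of a kinetic run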
DPM-DC inhibit = S. pneumoniae DPM-DC inhibitors, primary screen, biochemical, PK/LDH-coupled NADH fluorescence. purified DPM-DC. calls only at 10 µM. 0.49% of 65,000 active. AID 556, 2006;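 active = the 320 compounds with the highest percent inhibition in the single-dose primary screen, excluding strongly autofluorescent ones, cut at about 32% in these data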;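 also: kinetic rate of NADH fluorescence loss reporting ADP formed by the decarboxylase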
Spn MK inh = S. pneumoniae MK inhibitors, primary screen, biochemical, PK/LDH-coupled NADH absorbance; mevalonate kinase [Streptococcus pneumoniae D39]; purified MK, PK/LDH-coupled NADH absorbance 340 nm; AID 555, 2006; 0.48% of 65,000 active; inhibition, % at 10 µM;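 active = ranked among the strongest by inhibition in the single 10 µM screen, a fixed top-ranked set picked for dose follow-up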
NADH enzymes = inhibitors of PK/LDH coupling enzymes, profiling panel, artefact control, biochemical, MLSMR library; coupled PK/LDH NADH assays, four targets; IC50, µM (titrated, usually from 10 µM), for inactives: at the highest dose inhibition; 0.02% of 65,000 active;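 active = single-dose screening hits from any of four coupled enzyme assays that gave an IC50 when retested across doses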;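 also: the DPM-DC format reads NADH fluorescence rather than 340 nm absorbance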
Spn PMK inh = S. pneumoniae PMK inhibitors, primary screen, biochemical, mevalonate pathway, pilot trial included; phosphomevalonate kinase (Streptococcus pneumoniae D39); purified PMK, PK/LDH-coupled NADH absorbance 340 nm; inhibition, % at 10 µM; 0.49% of 65,000 active; AID 539, 2006;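 active = top-ranked compounds by inhibition in the single 10 µM screen, taking a fixed number of the strongest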;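 also: 0% = full reaction with DMSO carrier and 100% = background rate without enzyme reaction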
A340 absorber = compound light absorbance at 340 nm, profiling panel, artefact control, biochemical, MLSMR library, data from PS, PMK, MK assays; fold change at 10 µM; AID 708, 2007; compound absorbance at 340 nm, fold over control; 65,000 tested, under 10 active;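 active = at 10 µM dose, initial 340 nm absorbance at least 2 fold that of control wells; inactive = change under 2 fold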;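 also: initial absorbance extrapolated from kinetic A340 decline of NADH oxidation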
Active calls of the source: *; i = inactive; x = no result given; + = active, no number.

SMILES	Autofluor 339	DPM-DC inhibit	Spn MK inh	NADH enzymes	Spn PMK inh	A340 absorber
CCN(CC)c1ccc(/C=N/n2nnnc2N)c(O)c1	1.7	i	13	6%	0	1
COc1ccc(CCNc2oc(-c3ccc(OC)c(OC)c3)nc2C#N)cc1	3.9*	x	8	4%	0	1.1
CCOC(=O)c1cccc(NC(=O)c2cccs2)c1	1.2	i	6	5%	5	1
Cn1nc(CC(=O)Nc2ncc(Br)s2)c2ccccc2c1=O	1.1	i	0	8%	25*	1
O=C(Nc1c(C(=O)O)[nH]c2ccccc12)NC1CCCCC1	3.9*	x	6	6%	6	1
Cc1ccc(CNC(=O)CN(C)S(=O)(=O)c2cccc3cccnc23)cc1	1.1	i	8	3%	0	1
O=c1c2cc(N3CCOCC3)ccc2[nH]c(=S)n1Cc1ccco1	3.5*	i	7	16%	10	1.1
CC(C)(C)NC(=O)Nc1ccc2nccnc2c1	2.2*	x	7	8%	8	1.1
COc1ccccc1N1CCN(c2cc(N3CCCC3)nc(C)n2)CC1	1.2	i	2	2%	4	1
CCS(=O)(=O)N1CCN(C2CCC(C)CC2)CC1 (stereo not given)	1.1	i	61*	26%	17	1
COc1ccc(C(=O)CN2C(=O)C(C)(C)Oc3ccc(C(=O)N4CCCCCC4)cc32)cc1	1	i	5	8%	13	1
CCn1nc(NC(=O)c2ccccn2)c2cc3cc(C)ccc3nc21	3*	i	9	14%	12	1.1
CN(C)c1ccc(-n2cc3c(=O)n(C)c(=O)n(C)c3c2)cc1	1.9	i	4	7%	5	1.1
Cc1c(Cl)c(C(F)(F)F)nn1CC(=O)N1CCSCC1	1.1	i	7	2%	0	1
COC(=O)Cn1ncc2c(C)n(Cc3ccccc3)c(C)c2c1=O	1.1	i	3	1%	0	0.98
NC(=O)c1cc2ccc(O)cc2oc1=Nc1ccccc1	1.9	i	7	9%	8	1.1
N#Cc1nc(-c2ccccc2F)oc1NCCc1ccccn1	2.3*	x	8	4%	0	1.1
CC(=O)c1cnc(Nc2nc(C)c3cccc(C)c3n2)nc1C	1.1	i	2	2%	5	1.1
O=C(CN(C(=O)CNS(=O)(=O)c1ccccc1)c1ccc2c(c1)OCCO2)NCc1ccco1	1.1	i	6	8%	19	1
C=CCc1ccccc1OCC(CN1CCCCC1)OC(C)=O (stereo not given)	1.3	i	0	6%	18	0.99
COCCn1c(N)c(S(=O)(=O)c2cccs2)c2nc3ccccc3nc21	3.9*	x	9	10%	10	1.1
COCCCn1c2nc3ccccc3nc2c2c(=O)n(-c3ccccc3OC)c(C)nc21	1.9	i	8	11%	6	1
COc1ccc(CN2CCC(C(=O)N3CCN(c4ccccc4F)CC3)CC2)cc1OC	1.1	i	52*	17%	0	1.1
COc1ccc(-c2cc(-c3ccccc3)nc(N3CCCC3)n2)cc1OC	2.2*	x	0	0%	0	1.1
COc1ccc2nc(NC(=O)c3ccc4ncsc4c3)sc2c1	2.2*	x	2	1%	0	1.1
COc1cc(CN2CCN(c3cccc(C)c3C)CC2)cc(Br)c1O	1.1	i	29	11%	5	1.1
COC(=O)c1c(NC(=O)c2nn(C)cc2Cl)sc2c1CCCC2	2.4*	x	0	4%	7	1
COCCn1c(SCc2ccc(C(=O)OC)o2)nc2cc(Cl)ccc2c1=O	1.1	i	0	6%	16	1
COc1ccc2[nH]c(=O)c(CN(C(=O)C3CCCO3)c3ccc(C)cc3)cc2c1 (stereo not given)	2.9*	i	11	17%	15	1.1
